# Assay outcomes as filed in PubChem.
# Tau ThT inhib: tau fibrillization inhibition (ThT binding). P10636. recombinant tau K18 P301L, heparin-induced fibrillization, ThT fluorescence. Potency, µM (titrated, usually from 57.4 µM), inactives show at the top dose activity, negative = inhibition, most hits filed as inhibitors. 2.1% of 270,000 active. AID 1460; further: potency means the concentration at half of the fitted maximal effect; nearly all actives have a fitted effect of over 55% in size
# Target sequence (P10636 561-689 P618L limits assumed): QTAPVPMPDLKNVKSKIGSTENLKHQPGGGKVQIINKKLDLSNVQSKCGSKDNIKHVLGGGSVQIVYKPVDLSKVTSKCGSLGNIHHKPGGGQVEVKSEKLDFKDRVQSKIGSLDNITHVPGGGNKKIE
#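 ThT emission at 510 nm, taken 1 hr after adding 30 uM dye, quantifies aggregates formed when 20 uM heparin acts on human tau K18 P301L for 6 hr at 37 C.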
# FBPA coupling cs: inhibits coupling enzyme system, counter-screen for aldolase hits; coupling enzyme system counterscreen, AmpLite Red fluorescence; activity change, negative = inhibition, % at 58.2 µM, hits read low; 0.67% of 290,000 active; in the data active means activity change below about -30%
#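 Fluorescence at 525 nm excitation and 598 nm emission measured inhibition of the coupled detection system without aldolase. Compounds (at 57.5 uM final) were preincubated 10 min at room temperature with coupling enzyme reagent before a 20 min substrate/AmpLite Red step.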
# Tau FP inhib: blocks human tau fibril formation measured by polarization; P10636; K18 P301L tau heparin fibrillization, Alexa594 FP, 6 h; Potency, µM (titrated, usually from 57.7 µM), for the others: at the highest dose activity, negative = inhibition, hits mostly inhibitors; 0.39% of 280,000 active; AID 1468; further: potency means the concentration at half of the fitted maximal effect; nearly all actives have a fitted effect of over 55% in size
#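 Compound effects on tau fibrillization are measured by Alexa 594 fluorescence polarization (ex 555, em 632 nm). K18 P301L tau is used at 15 uM with 0.24 uM labeled tracer, and 20 uM heparin induces aggregation over 6 hr at 37 C.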
# Tau fluor counter: counter-screen for tau fibril formation inhibitors; 0.93% of 280,000 active; Potency, µM (titrated, usually from 57.7 µM), for the others: top-dose activity change, negative = decrease; tau K18 P301L Alexa594 fluorescence, heparin fibrillization; AID 1463; further: potency means the concentration at half of the fitted maximal effect; nearly all actives have a fitted effect of over 55% in size
#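 Human tau K18 P301L (15 uM unlabeled, 0.24 uM Alexa 594-labeled) in 100 mM sodium acetate pH 7 with 20 uM heparin, 6 hr at 37 C. ThT 30 uM added, 1 hr ambient; Alexa 594 FP and total fluorescence read at 555/632 nm.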
# USP1-UAF1 inh: blocks the human USP1/UAF1 deubiquitinase complex; O94782; recombinant USP1/UAF1, Ub-Rhodamine cleavage fluorescence; Potency, µM (titrated, usually from 57.1 µM), inactives show top-dose activity change, negative = inhibition, most hits filed as inhibitors; 0.23% of 390,000 active; AID 743255; further: potency means the concentration at half of the fitted maximal effect; nearly all actives have a fitted effect of over 60% in size
#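 High-throughput fluorogenic screen: 1nM USP1/UAF1 complex, Ub-Rho substrate 150nM final, 50mM HEPES pH 7.8 with 0.5mM EDTA, 0.1 mg/ml BSA, 1mM TCEP and 0.01% Tween-20.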
# Active calls of the source: *; ? = inconclusive; . = no result given; ! = a repeat was not active; [ ] = another dose, or the depositor's remark. A selection: hits, their analogues and other compounds. The true share with any hit is near 2.3%. Unless noted, the call rests on the fitted dose curve; in most records, active means well fitted curve in the direction sought with a large enough effect; inconclusive means small, poorly fitted or top-dose-only effect, or another doubt; inactive means no such curve, though single readings can be large; an effect the other way counts as inactive or inconclusive. On the % scale 0 is the no-effect control and ±100 the full control effect.
SMILES,Tau ThT inhib,FBPA coupling cs,Tau FP inhib,Tau fluor counter,USP1-UAF1 inh
CC(=O)c1ccc(NC(=S)Nc2ccc3cn[nH]c3c2)cc1,16µM*,-5,?,?,-17%
O=C1C(Cl)=C(N2CCC(C(=O)O)CC2)C(=O)c2ccccc21,4.5µM*,-29,11µM*,10µM*[quencher],25µM*
COC(=O)c1ccc(/C=C(\C#N)c2nc3ccccc3s2)cc1,7.9µM*,4,-4%,?,-7%
NC(CO)C(=O)NNCc1ccc(O)c(O)c1O (centres undefined),3.2µM*,-53*!,3.2µM*,?,?
Cc1c[nH]c2cccc(OCC(O)CNC(C)(C)C)c12 (centres undefined),-7%,-35*,?,-2%,-3%
Cn1cnc2c(N3CCCCC3)nccc21,-3%,-8,-3%,2%,-8%
CC(=O)c1ccc(-c2cccc(C3C4C=CCCC4(C)C(=O)N3Cc3ccccc3)c2)cc1 (centres undefined),.,1,.,.,.
CC(=O)Nc1sc(N/N=C\c2cccc(Cl)c2)nc1-c1cccs1,10µM*,2,-6%,?,-15%
Cc1ccc(/C=N/Nc2nc3ccccc3[nH]2)s1,7.9µM*,-2,?,?,-4%
NC(=O)C1CCN(C2=C(NS(=O)(=O)c3ccccc3)C(=O)c3ccccc3C2=O)CC1,?,-31*,5%,-27%,-17%
COc1ccc(CNc2nc(-c3ccc(C(=O)N(C)C)cc3)nc3ccccc23)c(OC)c1,-3%,-13,6%,-25%,.
CC(C)(C)NCC(O)COc1ccccc1C(C)(C)C (centres undefined),-10%,-1,?,-3%,4%
Cc1ccc(-n2c(O)c(/C=N/c3ncn[nH]3)c3ccccc3c2=O)cc1,-7%,1,4%,5%,-15%
CCn1c2ccccc2c2cc(NC(=O)COC(=O)c3cc(Cl)c(N)cc3OC)ccc21,?,-1,4%,10µM*[quencher],-24%
Cc1ccc(S(=O)(=O)N(C)C)cc1NC(=O)C(C)OC(=O)CC1CC2CCC1C2 (centres undefined),.,.,.,.,0%
O=[N+]([O-])c1ccccc1NCCNS(=O)(=O)c1ccc(Cl)cc1,-10%,-6,1%,-12%,-3%
CCOc1cc(/C=C2\SC(=O)N(CC(=O)Nc3ccccc3F)C2=O)cc([N+](=O)[O-])c1O,7.9µM*,15,5%,?,-13%
O=C1C(=Cc2ccco2)C(=O)c2ccccc21,13µM*,-1,?,?,-16%
CCc1nnc(N/N=C/c2ccc(-c3ccc([N+](=O)[O-])cc3)o2)n1N,1.8µM*,-37*,?,?,?
O=C(O)CC/C(=N\Nc1ccccc1[N+](=O)[O-])c1cccs1,.,9,.,.,-25%
COc1ccc(NC(=S)NCc2cccnc2)cc1,-13%,6,-8%,-12%,-8%
O=c1c(O)c(-c2ccc(O)c(O)c2)oc2c(OC[C@@H]3O[C@@H](O)[C@@H](O)[C@H](O)[C@H]3O)c(O)cc(O)c12,10µM*,7,-15%,-21%,.
COc1cc(/C=C(\C#N)c2nc3ccccc3[nH]2)cc(OC)c1O,7.1µM*,-1,?,?,?
CC(=O)c1sc2nc(-c3ccco3)ccc2c1N,7.1µM*,-1,-2%,?,-15%
COC(=O)c1cccc(NS(=O)(=O)c2cccs2)c1C,0%,1,2%,0%,-1%
SMILES,Tau ThT inhib,FBPA coupling cs,Tau FP inhib,Tau fluor counter,USP1-UAF1 inh
Cc1ccc(NC(=O)Nc2nnc(CSCCOc3ccc(Cl)cc3)s2)cc1,-3%,5,?,-25%,-20%
Cc1ccc(S(=O)(=O)N/N=C/c2c[nH]c3ccccc23)cc1,?,1,12%,?,-26%
Nc1c(C(=O)Nc2ccccc2)sc2ncc([N+](=O)[O-])cc12,?,1,5%,-12%,-10%
COC1=CC(=O)C(O)=C/C1=C\C=C\c1ccccc1,7.9µM*,-17,16µM*,?,.
O=C(Nn1c(O)c(C=C2N=c3ccccc3=N2)sc1=S)c1cccc(Cl)c1,?,6,?,13µM*[quencher],-10%
Cc1ccc(C(C[N+](=O)[O-])Sc2ccc(N)cc2)cc1 (centres undefined),18µM*,3,?,?,-26%
CCN(CC)c1ccc(-n2cc3c(=O)n(C)c(=O)n(C)c3c2)cc1,5µM*,-2,6%,?,-11%
Cc1ccc(C(=O)O)cc1N=Cc1cc(Br)cc(Br)c1O,14µM*,5,-21%,-10%,-26%
Clc1ccc(/C=N/NC2=Nc3cccc4cccc2c34)cc1,2.8µM*,-4,12%,-23%,-13%
O=C1c2ccccc2-c2cccc(C(=O)N3CCCCC3)c21,-7%,0,-5%,-10%,-9%
CCN1/C(=N\N)c2cccc3cccc1c23,7.9µM*,-47*,6%,?,-12%
Cn1ncc2c(NCc3ccc(Cl)cc3)ncnc21,0%,.,-6%,-7%,8%
Cc1ccc2c(CC(=O)Nc3cccc(C(F)(F)F)c3)coc2c1,1%,.,25µM*,?,-14%
Cc1ccc(-c2cc(C(F)(F)F)n3nc(C(=O)Nc4sc5c(c4C#N)CCC(C)C5)cc3n2)cc1 (centres undefined),-11%,.,-18%,-16%,-23%
COc1ccc2[nH]cc(CCNc3nc(-c4ccccc4CN(C)C)nc4ccccc34)c2c1,?,-1,5%,?,.
COc1cccc(-c2nc(NCCc3c[nH]c4ccc(OC)cc34)c3ccccc3n2)c1,?,-6,?,14µM*[quencher],.
Cc1nc(CSc2nsc(/C=C/N(C)C)c2C#N)cs1,25µM*,-12,-12%,?,?
Cc1c(C(=O)NC(C)C)oc2c1-c1[nH]ncc1CC2,?,-39*,0%,-8%,-14%
O=C(c1csnn1)N1CCC2(CC1)CN(c1cccc(-c3ccccc3)c1)C2,.,-3,.,.,.
COc1cc(-c2nc3sccn3c2Nc2c(C)cccc2C)ccc1O,16µM*,.,22µM*,?,-18%
CC1C/C(=C/c2ccccn2)C(=O)/C(=C/c2ccccn2)C1 (centres undefined),10µM*,-1,8.9µM*,-14%,-24%
COC(=O)c1c(NC(=O)c2nc3ccccc3s2)sc2c1CCN(C(C)=O)C2,16µM*,1,-5%,-23%,-16%
COc1ccc(NC(=O)c2ccc3c(c2)N(Cc2cccc(Cl)c2)C(=O)c2ccccc2S3(=O)=O)cc1Cl,12%,.,16µM*,-17%,-33%
S=C(NCCCc1ccccc1)Nc1ccccc1,.,.,.,.,-21%
CC(=O)Oc1cc2c3c(c1)/C(=C1/SC(=S)NC1=O)C(=O)N3C(C)(C)C=C2C,7.1µM*,-18,?,7.1µM*[quencher],-30%
